Records with an inconclusive call do not appear. The source made the active and inactive calls. No cut-off is given here; in the data, nearly all actives have IC50 up to about 30 µM.

This assay in a line: SU-DIPG-XXV glioma cell viability, MIPE5.0 library, qHTS (AID 1347068).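 For IC50: cells exposed to compound for 48 hours before viability readout.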 Background: Quantitative high-throughput screening tests each substance at several concentrations.
As to `Clc1ccc2ncc(-c3cccc(NC4CNC4)n3)n2c1`, the molecule was classed as inactive.
With `CC[C@H](CC#N)OC(=O)N[C@@H](C)c1cccc(NC(=O)Nc2ccc(-c3cnco3)c(OC)c2)c1`, the IC50 – broadly, the concentration that inhibits the measured activity by half – is 14.8 µM (active).
As for `O=c1ccn([C@@H]2O[C@H](CO)[C@@H](O)[C@@H]2F)c(=O)[nH]1`, the molecule was classed as inactive.
Take `CNC(=O)c1cc(Oc2ccc(NC(=O)Nc3ccc(Cl)c(C(F)(F)F)c3)c(F)c2)ccn1`: the IC50 is 20.9 µM (active).
With `CC(C)=CCC/C(C)=C/CC/C(C)=C/CSc1ccccc1C(=O)O`, the molecule was classed as inactive.
Regarding `Nc1cccc(-c2cc3c(Oc4cccc(O)c4)ncnc3[nH]2)c1`, the IC50 was 8.33 µM (active).
Regarding `CO[C@@H]1[C@@H](O)[C@H](O)[C@@H](n2c3c(Cl)cccc3c3c4c(c5c6cccc(Cl)c6[nH]c5c32)C(=O)NC4=O)O[C@H]1CO`, the molecule was called inactive.
On to `OCCn1cc(-c2ccc3c(c2)CC/C3=N\O)c(-c2ccncc2)n1`, for which the molecule was classed as inactive.
On to `CN(C)CC(=O)N1CCC(c2ccc(NC(=O)c3ncc(C#N)[nH]3)c(C3=CCCCC3)c2)CC1`, for which the outcome was inactive.
`CCC(=C/[C@H](C)C/C=C/C(C)=C/[C@@H](C)C(=O)[C@@H](C)[C@H](O)[C@@H](C)C/C(C)=C/C(=O)O)/C=C/[C@@H]1OC(=O)C=C[C@@H]1C`: the IC50 was 0.833 µM (active).
On to `CC(C)(O)CC(=O)NCCn1ccc2ncnc(Nc3ccc(Oc4cccc(C(F)(F)F)c4)c(Cl)c3)c21`, for which the IC50 was 23.5 µM (active).
Same read-out and setting: to `CNc1nccc(-c2cccnc2Oc2cc(C(=O)Nc3cccc(C(F)(F)F)c3)ccc2C)n1` belongs 13.2 µM (active).
For `CNc1nc(Nc2ccc(C(=O)N3CCOCC3)cc2OC)ncc1Cl`, the call was inactive.
